aSyn UTR act: Activators via SNCA 5'UTR binding, MLPCN | alpha-synuclein 5'UTR reporter, activators screen | activity score, % (tested at 7.5 µM), hits read low | hit rate 7.1% among 300,000; in the data active = activity score below about -60%
* = called active by the depositor. The list is a sample of the results.

SMILES	aSyn UTR act
Cc1cccc2nc(COc3ccc(-c4ccccc4)cc3)cn12	-121.1*
CC(C)CCNC(=O)C(=O)Nc1ccccc1	-155.2*
COC(=O)c1cc2c(s1)-c1ccc(OC)cc1CC2	-211.7*
Cc1cc2c(cc1C)C(c1cc(Br)ccc1F)CC(=O)N2 (configuration not stated)	64.9
Cc1ccc(Nc2nc(=O)c3cccnc3s2)cc1	-228.0*
Cc1ccc(CCC(=O)Nc2ccccc2F)s1	-90.8*
N#C/C(=N\Nc1ccccc1)C(=N)N1CCCCC1	-77.7*
O=C1c2ccccc2S(=O)(=O)N1CC1CC(c2ccccc2Cl)=NO1 (configuration not stated)	-81.0*
O=C(Cc1ccccc1)n1nc(-c2ccco2)nc1SCc1ccccc1	-70.8*
COc1ccccc1Nc1nc(-c2cccc([N+](=O)[O-])c2)cs1	-77.2*
CC1(C)CC(=O)C2=C(C1)Nc1ccccc1N=C2	-162.9*
CCc1ccccc1NC(=S)N=Nc1c(O)n(C)c2ccc(S(=O)(=O)N3CCOCC3)cc12	80.5
N/C(=N\OC(=O)C12CC3CC(CC(C3)C1)C2)c1ccccn1	-109.6*
CCOC(=O)C1=C(N)n2c(s/c(=C\c3cccnc3)c2=O)=C(C(=O)OC)C1c1cccnc1 (configuration not stated)	-65.9*
CNc1oc(-c2ccc(Cl)cc2)nc1C#N	-172.7*
COc1ccccc1NC(=O)C(=O)Nc1ccccn1	-167.0*
O=C(N/N=C1\CCCc2ccccc21)c1ccc([N+](=O)[O-])cc1	-82.4*
c1ccc(CC2CCN(C3=Nc4cccc5cccc3c45)CC2)cc1	-95.5*
CCCCCCOC(=O)c1ccc(N)cc1	-114.0*
O=[N+]([O-])c1ccc(Nc2ccc3ccccc3c2)nc1	-168.4*
N#C/C(=N/Nc1ccc(OC(F)(F)F)cc1)C(N)=S	-71.3*
COc1ccc(-c2nnc(SCc3ccccc3F)o2)cc1OC	-66.2*
O=C(C(Cl)c1ccccc1)N1CCCC1 (configuration not stated)	-112.1*
Cc1ccc(-c2nc(N/N=C/c3cccnc3)c3ccccc3n2)cc1	-258.4*
Oc1c(C=Nc2ccccc2Cl)[nH]c2ccccc12	-101.3*
SMILES	aSyn UTR act
CC(C)(C)c1ccc(-c2noc(CCC(=O)Nc3cccnc3)n2)cc1	76.9
O=C(Nc1ccc(F)c(Cl)c1)N1CCCCCC1	-75.5*
CC(=O)c1ccc(NC(=O)Cc2cccs2)cc1	-84.0*
O=[N+]([O-])c1cc(/C=N\Nc2nc(-c3ccccc3)cs2)ccc1O	-67.0*
CC[C@@]1(O)C(=O)OCc2c1cc1n(c2=O)Cc2cc3c(N)cccc3nc2-1	102.5
C/C(=N\Nc1ccc(F)cc1F)c1cccs1	-87.6*
C#CCSc1ncc(-c2ccccc2)cn1	-100.6*
CC(C)CNC(=S)NC(=O)c1ccc(F)cc1	-150.1*
O=[N+]([O-])c1ccc(-c2cn(-c3ccccc3F)c(=S)[nH]2)cc1	-93.8*
OCCOCCNc1ncnc2c1cnn2-c1ccc(Cl)cc1	-92.9*
C/C(=N\NC(=O)c1ccccc1)c1ccc2c(c1)OCO2	-117.6*
CCc1ccc(NC(=O)c2ccccc2NC(=O)C2CCCO2)cc1 (configuration not stated)	-244.4*
Cc1[nH]n(-c2ccccc2)c(=O)c1N=Nc1ccc2c(c1)OCO2	-214.5*
COc1cccc(NC(=O)C2CCN(S(=O)(=O)c3ccc4c(c3)NC(=O)C(C)S4)CC2)c1 (configuration not stated)	-68.1*
O=C(COc1ccc(F)cc1)Nc1nc2c(s1)CCCC2	-91.9*
CC(C)(C)C(=O)NC(=S)Nc1sc2c(c1C(N)=O)CCC2	-87.8*
c1ccc(-c2nc(-c3cccnc3)cs2)cc1	-108.6*
Cc1cc(C(=O)COc2cccnc2[N+](=O)[O-])c(C)n1-c1ccccc1F	67.5
Cc1cc(C)n(-c2nc(Nc3ccccc3C(F)(F)F)nc(-n3nc(C)cc3C)n2)n1	61.9
CC(C)c1ccc(NC(=S)N2CCCC2)cc1	-86.4*
COc1ccc(-c2nnc(SCC(=O)c3ccc[nH]3)n2-c2ccccc2)cc1	-70.2*
COc1ccc(Br)cc1CN(C)C(C)C(=O)Nc1cc([N+](=O)[O-])ccc1OC (configuration not stated)	51.4
COc1ccc(OCCn2cnc3ccccc32)cc1	-70.1*
Cc1csc(N/N=C/c2ccccn2)n1	68.7
Cc1n[nH]c(=S)n1/N=C/c1ccc(OCc2ccc(Cl)cc2Cl)cc1	-81.6*
SMILES	aSyn UTR act
Cc1c(C)n(CCc2ccccc2)c2ncnc(NCCCO)c12	-140.8*
Cc1ccc(NC(=O)CCNC(=O)c2ccc(Cl)cc2)nc1	-79.8*
CCc1nnc(NC(=O)c2ncc(Cl)c(Cl)c2Cl)s1	-61.7*
O=C(NC(=O)N1CCN(c2ccccc2)CC1)c1ccc(Cl)cc1	-66.1*
Cc1ccc(-c2nc3ccccc3n3nnnc23)cc1	-249.5*
COCCN(CCOC)c1ncnc2c1cnn2-c1ccc(Cl)cc1	-138.8*
CCC(=O)N1CCN(c2nc3ccccc3s2)CC1	-105.0*
COc1ccc2c(Cn3cnc4cc([N+](=O)[O-])ccc4c3=O)cc(=O)oc2c1	72.1
COC(=O)c1c(-c2ccccc2)csc1NC(=O)c1ccco1	-168.2*
Cc1ccc(NC(=O)c2ccc(Br)o2)cc1S(=O)(=O)N(C)C	-125.4*
Cc1cccc(-c2noc(CN(C)C(=O)c3ccco3)n2)c1	-64.6*
COc1ccc(-c2ncc3ccccn23)cc1	-142.3*
CCCS/C(N)=N/N=C/c1cc(C)ccc1O	-137.5*
COc1ccc(Nc2nc(N)nc(CSC(=S)N3CCOCC3)n2)cc1	-87.1*
COc1ccc(/C=C/C(=O)c2ccc(Cl)s2)cc1O	-147.4*
CCC(C)(C)NC(=S)Nc1ccc(-c2nc3ccc(C)cc3s2)cc1	-78.5*
Cc1ccc(C(=O)CNc2ccc(Br)cc2)cc1	-71.4*
O=C(N=Nc1c(O)[nH]c2ccc(Br)cc12)c1cc(-c2cccs2)nc2ccccc12	81.4
CN(C)c1ccc(/C=C/C(=O)c2ccccc2O)cc1	-196.7*
Nc1cccc(-c2cn3cc(C(F)(F)F)cc(Cl)c3n2)c1	-99.9*
CCOc1c(OC(C)=O)ccc(/C=C/c2ccc3cccc(OC(C)=O)c3n2)c1[N+](=O)[O-]	-378.3*
O=C(NC(=O)c1csnn1)Nc1ccccc1Cl	-102.8*
COc1ccc(-c2cccc(C(=O)N3CCOCC3)c2)cc1	-79.8*
Cn1ccnc1SCC(=O)c1ccc(O)cc1	-65.2*
COc1ccc(CCNC(=O)c2cccn2C)cc1	-89.3*
SMILES	aSyn UTR act
O=C(c1ccc2c3n(nc2c1)-c1ccc(Cl)cc1CO3)N1CCCCC1	-138.3*
Cc1cc(C)c([N+](=O)[O-])cc1-c1ccc(/C=N/c2c(-c3ccco3)nc3ccccn23)o1	-91.9*
COc1ccc(NS(=O)(=O)c2cc(-c3cnc(C4CC4)o3)ccc2C)cc1	82.0
C/C(=C\c1ccccc1)C(=O)Nc1cc(C)on1	-161.0*
Cc1ccc(/C=N/NC(=O)c2nnn(-c3nonc3N)c2-c2cccs2)cc1	69.3
CC(Cc1ccccc1)C(=O)NCc1nc2ccccc2s1 (configuration not stated)	-75.3*
Cc1oc2c(cc(NS(=O)(=O)c3ccc4c5c(cccc35)C(=O)N4)c3ccccc32)c1C(=O)OC(C)C	-68.8*
Cc1cc(NC(=O)CSc2ccc(-c3nc4cc(C)c(C)cc4[nH]3)cn2)no1	-99.9*
c1ccc(-c2noc(C3CCCCC3)n2)nc1	-81.8*
COC(=O)c1ccc(NC(=O)C(=O)N2CCCC2)cc1	-147.6*
CCOc1ccc(/C=N/Nc2ccccc2)cc1	-75.3*
COc1cc2[nH]c3c(=O)n4c(nc3c2cc1OC)SCCC4	-97.0*
Cc1cc2oc3ccc(NCCCn4ccnc4)cc3c(=O)c2cc1C	-85.9*
Cc1ccc(COc2ccc(-c3nnco3)cc2)cc1	-118.1*
Cc1cccc(N/N=C/c2ccc(C)s2)c1	-180.0*
